USP1-UAF1 inh: Inhibitors of USP1/UAF1: Primary Screen; actives 0.23% (n = 390,000); recombinant USP1/UAF1, Ub-Rhodamine cleavage fluorescence; Ubiquitin carboxyl-terminal hydrolase 1 (Homo sapiens), O94782; Potency, µM (titrated, usually from 57.1 µM), hits mostly inhibitors; note: nearly all actives have a fitted effect of over 60% in size
Target sequence (O94782 whole entry, looked up): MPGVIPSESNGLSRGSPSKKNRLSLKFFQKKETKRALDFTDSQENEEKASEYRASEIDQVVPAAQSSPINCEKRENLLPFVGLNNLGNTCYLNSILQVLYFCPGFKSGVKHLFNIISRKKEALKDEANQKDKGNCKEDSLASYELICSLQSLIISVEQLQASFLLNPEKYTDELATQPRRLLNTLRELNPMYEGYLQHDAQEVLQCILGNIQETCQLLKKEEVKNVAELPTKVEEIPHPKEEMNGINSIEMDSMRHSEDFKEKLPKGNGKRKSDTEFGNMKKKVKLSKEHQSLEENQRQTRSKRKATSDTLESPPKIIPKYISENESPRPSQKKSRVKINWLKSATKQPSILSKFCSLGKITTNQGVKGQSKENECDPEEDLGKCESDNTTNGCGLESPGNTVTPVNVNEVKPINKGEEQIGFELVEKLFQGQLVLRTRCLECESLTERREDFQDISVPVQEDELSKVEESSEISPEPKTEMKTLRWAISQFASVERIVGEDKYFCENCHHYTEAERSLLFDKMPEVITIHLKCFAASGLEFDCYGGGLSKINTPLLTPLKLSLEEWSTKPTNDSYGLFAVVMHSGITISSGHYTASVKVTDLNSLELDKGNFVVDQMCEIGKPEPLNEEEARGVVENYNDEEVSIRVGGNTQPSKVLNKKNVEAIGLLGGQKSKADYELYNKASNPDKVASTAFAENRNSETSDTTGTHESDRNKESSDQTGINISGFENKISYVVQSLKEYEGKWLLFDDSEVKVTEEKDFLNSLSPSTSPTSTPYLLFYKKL
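In this screen, compounds sit with the deubiquitinase complex (1nM) for 15 min at room temperature before Ub-Rho is added at 150nM final. Fluorescence rise is then followed for 6 reads every 60 seconds.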
EPAC1 agonist: qHTS for Agonist of cAMP-regulated guanine nucleotide exchange factor 3 (EPAC1): primary screen; Rap guanine nucleotide exchange factor 3 (Homo sapiens), O95398; EPAC1 agonist qHTS, biochemical assay; response scale: 100% = response to 6.5 mM cAMP; Potency, µM (titrated, usually from 154 µM), hits mostly activators; actives 0.073% (n = 360,000); note: nearly all actives have a fitted effect of over 60% in size
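Normalized to 6.5 mM cAMP, activity reflects EPAC1-catalysed release of BODIPY-GDP from Rap1B, followed kinetically over 30 min at 480 nm excitation, 540 nm emission. Reaction contained 100 nM EPAC1, 250 nM Rap1B-BODIPY-GDP, 50 uM GDP.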
EPAC1 antag: qHTS for Antagonist of cAMP-regulated guanine nucleotide exchange factor 3 (EPAC1): primary screen | Rap guanine nucleotide exchange factor 3 (Homo sapiens), O95398 | EPAC1 GEF assay, Rap1b-BODIPY-GDP exchange fluorescence | Potency, µM (series often up to 115 µM), most hits filed as inhibitors | actives 0.14% (n = 360,000); note: nearly all actives have a fitted effect of over 50% in size
BRCA1 expr up: qHTS Assay to Identify Small Molecule Activators of BRCA1 Expression | AID 624202, 2012 | actives 1.1% (n = 380,000) | Potency, µM (highest dose often 46.1 µM), most hits filed as activators | MCF7-BRCA1-FFLuc reporter, luminescence, 48 h; response scale: scaled: vehicle 0%, 10 µM genistein 100%; note: nearly all actives have a fitted effect of over 80% in size
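Reporter cells (MCF7, BRCA1 promoter-firefly luciferase) received library compounds across a concentration series for 48 h. End-point luminescence was measured and concentration-effect curves derived after normalization.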
EPAC2 agonist: qHTS for Agonist of cAMP-regulated guanine nucleotide exchange factor 4 (EPAC2): primary screen. Rap guanine nucleotide exchange factor 4 (Homo sapiens), Q8WZA2. EPAC2 activation, biochemical qHTS; response scale: 100% = 6.5 mM cAMP response. Potency, µM (series often up to 154 µM), most hits filed as activators. actives 0.079% (n = 360,000). AID 720711, 2013; note: nearly all actives have a fitted effect of over 50% in size
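qHTS, titration series. 100 nM EPAC2 / 250 nM Rap1B-BODIPY-GDP / 50 uM GDP; RT; ex 480/em 540 nm, 5-min reads to 30 min. Norm. to 6.5 mM cAMP = activation.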
EPAC2 antagonist: qHTS for Antagonist of cAMP-regulated guanine nucleotide exchange factor 2 (EPAC2): primary screen; Rap guanine nucleotide exchange factor 4 (Homo sapiens), Q8WZA2; EPAC2 GEF exchange of Rap1B-BODIPY-GDP, fluorescence; Potency, µM (highest dose often 114 µM), most hits filed as inhibitors; actives 0.18% (n = 360,000); AID 720708, 2013; note: nearly all actives have a fitted effect of over 45% in size
Hits are given with their value; – = inactive; ? = inconclusive; · = no result shown; ! = a repeat was not active. Only some compounds are listed: those with a hit (about 1.4% of all), similar ones and a draw of the others. Calls come from the whole dose curve; as a rule, active = well fitted curve in the direction sought with a large enough effect; inconclusive = small, poorly fitted or top-dose-only effect, or another doubt; inactive = no such curve, though single readings can be large; an effect the other way counts as inactive or inconclusive.

SMILES | USP1-UAF1 inh | EPAC1 agonist | EPAC1 antag | BRCA1 expr up | EPAC2 agonist | EPAC2 antagonist
COc1ccc(Cc2c(-c3ccc(F)cc3)nc3ccc(Br)cn23)c(C)c1 | · | – | – | 8.9µM | – | –
CN1OC[C@@H]2CN[C@H](c3ccc(-c4cccc(F)c4)cc3)C[C@@H]21 | – | – | – | 11.2µM | – | –
OC(c1ccc(F)cc1)c1nc(-c2cc3ccccc3o2)cs1 (stereo not given) | · | – | – | 1.8µM | – | –
Cc1ccc(-n2c(C)cc(/C=C3\SC(=O)NC3=O)c2C)cc1 | – | – | – | ? | – | –
COc1ccc(CCC(=O)Nc2c(-c3ccc(N(C)C)cc3)[nH][nH]c2=O)cc1 | · | – | 50.1µM | – | ? | –
CCC(C)(C)C1CCc2c(sc(NC(=O)c3ccccc3C(=O)O)c2C#N)C1 (stereo not given) | ? | – | 79µM | – | – | –
O=C(Cc1ccccc1Cl)Nc1ccc(S(=O)(=O)Nc2nccs2)cc1 | – | – | – | – | – | 1µM
COC(=O)c1ccc(COc2ccc(C)cc2[N+](=O)[O-])o1 | – | – | – | 5.6µM | – | ?
OCCN=c1cc(-c2ccccc2)oc2ccc(Cl)cc12 | – | – | – | – | – | –
CC(=O)N1CCc2cc(S(=O)(=O)NCCC(=O)Nc3ccc4c(c3)OCCO4)ccc21 | – | – | – | 11.2µM | – | –
COc1ccc(OC)c(CNc2ccc3c(c2)nc(C)n3C)c1 | – | – | – | – | – | –
Nn1c(SCc2ccccc2F)nnc1-c1cccnc1 | – | – | – | 8.91µM | – | –
C[n+]1c(-c2ccccc2)cc2c(=Cc3ccc([N+](=O)[O-])cc3)c3ccccc3n21 | 3.5µM | – | – | – | – | –
COc1ccc(CCNc2ncnc3cc(OC)c(OC)cc23)cc1OC | – | – | – | – | – | –
Cc1ccnc(NC(=O)Cn2c(=O)oc3ccccc32)c1 | – | – | – | – | – | –
Cc1oc2ccc(O)c(CN3CCN(C)CC3)c2c1C(=O)Nc1ccccc1 | – | · | · | · | · | ·
CSCCC(NC(=O)c1ccco1)c1nc2ccccc2[nH]1 (stereo not given) | – | – | – | – | – | –
OCCc1ccc(O)c(-n2nc3ccccc3n2)c1 | – | – | – | 11µM | – | –
Oc1ccc(/C=N/Nc2cc(N3CCOCC3)nc(N3CCOCC3)n2)cc1O | – | – | – | – | – | –
CCOC(=O)Nc1sc2c(c1C(N)=O)CCC(C)C2 (stereo not given) | – | – | – | – | – | –
O=C(O)C(Cc1ccccc1)N1C(=O)/C(=C/C=C/c2ccco2)SC1=S (stereo not given) | ? | – | 89µM | – | – | –
O=c1c2ccccc2nnn1-c1ccc(Br)cc1 | – | – | – | 4.5µM | – | –
CN(C)CCCN=c1cc(-c2ccccc2)oc2ccc(Cl)cc12 | – | – | – | 11µM | – | –
Cc1cc(Nc2cccc(Cl)c2)nc2ccc(NC(=O)c3ccc(F)cc3Cl)cc12 | – | · | · | – | · | ·
O=C(Nc1nnc(-c2ccc(F)cc2)s1)c1ccco1 | – | – | – | 2.8µM | – | –
SMILES | USP1-UAF1 inh | EPAC1 agonist | EPAC1 antag | BRCA1 expr up | EPAC2 agonist | EPAC2 antagonist
O=C(NC(=S)Nc1ccc2c(c1)OCCO2)c1cccc(Br)c1 | – | – | – | 3.98µM | – | –
O=C1S/C(=C\C=C\c2ccco2)C(=O)N1c1ccccc1 | – | – | 89µM | 3.5µM | – | –
Cc1ccc(NC(=O)CN2C(=O)S/C(=C/c3ccc(O)c([N+](=O)[O-])c3)C2=O)cc1C | – | – | 45µM | – | – | ?
O=C(CS(=O)(=O)c1ccccc1)c1cc2cc(F)ccc2oc1=O | – | – | ? | – | – | 50.1µM
CC(C)CCNC(=O)c1ccc2c(c1)ncn2C1CCCC1 | – | – | – | 7.08µM | – | –
COc1ccc(C(=O)COC(=O)c2cccc(-n3cnnn3)c2)c(OC)c1 | – | – | – | 2.5µM | – | –
CN(C)c1ccc(NC(=O)COC(=O)c2ccc3c(c2)OCO3)cc1 | – | – | – | – | – | –
Cc1cccc(C)c1-n1nnnc1C1c2ccccc2C(=O)N1CCCN1CCOCC1 (stereo not given) | · | – | – | – | – | –
O=C(C(=O)N1CCN(c2ccccc2)CC1)c1cccc(Br)c1 | · | – | – | · | – | –
Cc1ccc(-c2nnc(SCCC(=O)Nc3ccccc3)n2C)cc1 | · | · | · | – | · | ·
Cn1c(SCc2ccc(F)cc2)nnc1-c1cccs1 | – | – | – | 4.47µM | – | –
C[n+]1c(-c2ccccc2)cc2c(=Cc3ccccc3)c3ccccc3n21 | 4µM | – | – | – | – | –
N#Cc1ccc(COc2ccc(CCO)cc2-n2nc3ccccc3n2)cc1 | – | – | – | – | – | –
CCOC(=O)c1sc(N)c(C(=O)Nc2ccccc2)c1C | – | – | – | 12.6µM | – | –
CCN(CC)c1nc(NC2CCN(C)CC2)c2cc(OC)c(OC)cc2n1 | · | · | · | – | · | ·
C[C@]12CC[C@@H]3c4ccc(OS(=O)(=O)O)cc4CC[C@H]3[C@@H]1CCC2=O | – | – | 22µM! | – | – | –
CCOc1ccc(/C=C\C(C)=N\O)cc1 | ? | – | – | 2.8µM | – | –
Cc1c(CC(=O)N[C@@H](C)C(=O)O)c(=O)oc2cc3c(cc12)CCC(C)(C)O3 | – | – | – | – | – | –
O=C(N/N=C/c1ccc(F)cc1)c1ccc(Br)cc1 | – | – | – | – | – | –
O=S(=O)(c1ccc(Br)s1)N1CCN(c2ccc(F)cc2)CC1 | – | – | – | – | – | –
O=Cc1ccc(/C=C2/C=Cc3ccccc32)cc1 | · | · | · | – | · | ·
C[C@H](CO)N1C[C@H](C)[C@@H](CN(C)Cc2ccc(-c3ccccc3)cc2)OCc2cnnn2CCCC1=O | – | – | – | – | – | –
Cc1ccccc1NS(=O)(=O)c1ccc(C(=O)N2CCN(S(=O)(=O)c3ccccc3)CC2)cc1 | ? | – | – | – | – | –
Cc1ccc(CC(=O)NO)cc1 | · | · | · | – | · | ·

Compound activity from PubChem.
